Experiment [1] can be described thus: qHTS assay to identify small molecule antagonists of the estrogen related receptor (ERR) signaling pathway (AID 1224819; note: nearly all actives have a fitted effect of over 50% in size; note: potency is the fitted concentration of half-maximal effect). The method, boiled down: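 Seed ERR cells 2,000/well; rest 6 h at 37 C/5% CO2; pin compounds in DMSO; incubate 18 h at 37 C; add One-Glo; wait 30 min at room temperature; measure luminescence.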
A general note: Quantitative high-throughput screening tests each substance at several concentrations.

Experiment [2] in a line: qHTS assay to identify small molecule agonists of the estrogen related receptor (ERR) signaling pathway (AID 1224820). The method, boiled down:
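After 6 h plating (2,000 cells/well) and 18 h compound treatment at 37 C, ERR cells were lysed with One-Glo and luminescence read after 30 min at room temperature.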

Experiment [3] can be described thus: qHTS assay to identify small molecule agonists of the estrogen related receptor signaling pathway with the pleiotropic PPARgamma coactivator (PGC) (AID 1224823). Note: potency is the fitted concentration of half-maximal effect. In short, it runs like this: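 Luminescence from One-Glo reagent (30 min, room temperature) was read after 18 h compound treatment at 37 C of PGC/ERR cells plated 6 h beforehand; compounds delivered in DMSO by pin tool.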

The test system of experiment [4] is estrogen-related receptor alpha (ERRalpha) with PGC-1alpha coactivator, human. The experiment in a line: qHTS assay to identify small molecule antagonists of the estrogen related receptor signaling pathway with the pleiotropic PPARgamma coactivator (PGC) (AID 1224821; calls by dose curve; note: nearly all actives have a fitted effect of over 50% in size; note: potency is the fitted concentration of half-maximal effect). In short, it runs like this: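 Luminescence from One-Glo luciferase reagent (30 min, room temperature) measured after 18 h compound treatment at 37 °C. Cells carry the PGC/ERR reporter and were seeded 6 h prior to dosing.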

The nature of experiment [5]: qHTS assay to identify small molecule antagonists of the estrogen related receptor signaling pathway with the pleiotropic PPARgamma coactivator (PGC) cell viability counter screen (AID 1224822; note: potency is the fitted concentration of half-maximal effect;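 note: viability read after 17.5 h compound exposure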). The method, boiled down:
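17.5 h compound treatment of PGC/ERR cells at 37 C; readout CellTiter-Fluor fluorescence; run alongside the PGC/ERR antagonist screen to flag cytotoxic compounds.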

The target of experiment [6] is Luciferin 4-monooxygenase (Photinus pyralis) (UniProt P08659). The experiment in a line: qHTS assay to identify small molecule inhibitors of firefly luciferase (AID 1224835). Note: series mostly up to about 120 µM; nearly all actives have a fitted effect of over 25% in size. In short, it runs like this:
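Inhibition of purified Photinus luciferase is measured by luminescence. Substrate levels (D-luciferin, ATP) sit at their KM values. Each compound is tested in a concentration series.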

Inconclusive results are not listed. Calls of active or inactive are those of the source. Unless noted, calls come from the whole dose curve; as a rule, active = well fitted curve in the direction sought with a large enough effect in the repeat runs; inconclusive = weak or mixed curves; inactive = no such curve, though single readings can be large; an effect the other way counts as inactive or inconclusive.

Luciferin 4-monooxygenase (Photinus pyralis), sequence (P08659 whole entry, looked up): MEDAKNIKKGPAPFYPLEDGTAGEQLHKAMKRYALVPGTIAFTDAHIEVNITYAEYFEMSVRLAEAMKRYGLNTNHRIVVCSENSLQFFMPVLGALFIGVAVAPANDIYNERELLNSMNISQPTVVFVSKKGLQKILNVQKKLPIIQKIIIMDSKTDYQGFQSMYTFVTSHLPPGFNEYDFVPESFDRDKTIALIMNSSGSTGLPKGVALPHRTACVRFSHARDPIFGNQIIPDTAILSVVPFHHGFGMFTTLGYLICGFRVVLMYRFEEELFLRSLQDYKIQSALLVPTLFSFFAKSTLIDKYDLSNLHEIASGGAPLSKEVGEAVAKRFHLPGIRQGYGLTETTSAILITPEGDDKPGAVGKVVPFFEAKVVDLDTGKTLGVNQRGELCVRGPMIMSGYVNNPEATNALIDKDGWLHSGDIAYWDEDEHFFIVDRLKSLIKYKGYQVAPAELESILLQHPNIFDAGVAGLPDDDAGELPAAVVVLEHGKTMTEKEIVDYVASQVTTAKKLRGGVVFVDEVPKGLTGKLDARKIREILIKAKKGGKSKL

Consider `CCc1ccc(/C=C2/SC(=S)NC2=O)cc1`, for which the Potency entry in experiment [1], in experiment [2] and in experiment [3] was “inactive” in each case.
As for `CCOC(=O)C1=C(C)NC(C)=C(C(=O)OCC)C1c1c(F)c(F)c(F)c(F)c1F`, the Potency is 19.6 µM (active) in experiment [1] and 25.6 µM (active) in experiment [4]. For the same compound, the Potency result in experiment [2] and in experiment [3] was “inactive” each time.
In the case of `COc1cc(OC)cc(-c2cc3cnc(N)nc3nc2NC(=O)NC(C)(C)C)c1`, the Potency in experiment [1] was 20.3 µM (active). Further, the Potency entry in experiment [2], in experiment [5] and in experiment [3] was “inactive” in each case.
As for `CC(C)c1ccc2c(c1)c(SC(C)(C)C)c(CC(C)(C)C(=O)O)n2Cc1ccc(Cl)cc1`, the Potency in experiment [1] was 12.8 µM (active); in experiment [4] it was 20.3 µM (active). In addition, in experiment [3], the Potency result was “inactive”.
With `NC(N)=NC(=O)c1nc(Cl)c(N2CCCCCC2)nc1N`, the Potency in experiment [1] is 11.9 µM (active). Moreover, the Potency entry in experiment [2], in experiment [4] and in experiment [3] was “inactive” throughout.
With `O=C1NC(=O)c2cc(Nc3ccccc3)c(Nc3ccccc3)cc21`, the Potency in experiment [1] is 10.2 µM (active); in experiment [4] it was 20.3 µM (active). Also, the Potency entry in experiment [2] and in experiment [3] was “inactive” each time.
In the case of `O=[N+]([O-])c1ccc(-c2nc(-c3ccc(F)cc3)c(-c3ccncc3)[nH]2)cc1`, the Potency in experiment [1] is 13.3 µM (active). Moreover, the Potency entry in experiment [2] and in experiment [3] was “inactive” throughout.
For the compound `CC[C@@H]1Cc2cc(O)ccc2C2=C1c1ccc(O)cc1C[C@H]2CC`, the figures for the Potency in experiment [1] and in experiment [4] were 14.4 µM (active) and 15 µM (active), respectively. In addition, the Potency result in experiment [2] and in experiment [3] was “inactive” each time.
Take `Cn1c(=O)c(-c2c(Cl)cccc2Cl)cc2cnc(Nc3ccc(N4CCOCC4)cc3)nc21`: the Potency is 4.38 µM (active) in experiment [1] and 0.0531 µM (active) in experiment [3]. Further, the Potency result in experiment [2] and in experiment [4] was “inactive” in each case.
Turning to `CCCCOC(=O)NS(=O)(=O)c1sc(CC(C)C)cc1-c1ccc(Cn2c(CC)nc3c(C)cc(C)nc32)cc1`, the Potency in experiment [1] was 11.9 µM (active). The Potency entry in experiment [2] and in experiment [3] was “inactive” in each case.
As for `C=CCc1cccc(/C=N/NC(=O)CN2CCN(Cc3ccccc3)CC2)c1O`, the Potency in experiment [1] is 3.9 µM (active). Further, the Potency entry in experiment [2], in experiment [4] and in experiment [3] was “inactive” throughout.
For `O=[N+]([O-])c1ccc2c(c1)S(=O)(=O)C=C2`, the Potency entry in experiment [2] was “inactive”. Besides, the Potency in experiment [5] was 11.4 µM (active).
With `CCCCCCCC1CCC(=O)O1` (configuration not stated), the Potency entry in experiment [6] is “inactive”.
Consider `O=C(CCCCCN1CCN(c2ccccc2-c2ccccc2)CC1)NC1CCCc2ccccc21` (configuration not stated), for which the Potency entry in experiment [2] and in experiment [3] was “inactive” throughout.
For `COc1ccc(/C=C/c2nc(NCCCN(C)C)c3ccccc3n2)cc1`, the Potency entry in experiment [2] and in experiment [3] was “inactive” in each case. For the same compound, the Potency in experiment [4] is 23.7 µM (active).
`CN(C)S(=O)(=O)c1ccc2c(c1)/C(=C/c1cc3c([nH]1)CCCC3)C(=O)N2`: the Potency result in experiment [2], in experiment [4] and in experiment [5] was “inactive” in each case.
With `Nc1c(S(=O)(=O)O)cc(Nc2ccc(Nc3nc(Cl)nc(Nc4ccc(S(=O)(=O)O)cc4)n3)c(S(=O)(=O)O)c2)c2c1C(=O)c1ccccc1C2=O`, the Potency entry in experiment [2] and in experiment [3] was “inactive” each time. Moreover, the Potency in experiment [4] is 18.8 µM (active).
In the case of `CC1(C)C(=O)N(CCN2CCC(C(=O)c3ccc(F)cc3)CC2)c2ccccc21`, in experiment [1], the Potency was 21.1 µM (active). Besides, the Potency entry in experiment [3] was “inactive”.
For the compound `COc1cccc2c1[C@@H]1CN(CCCCn3c(=O)[nH]c4c(sc5ncc(-c6ccccc6)nc54)c3=O)C[C@@H]1CO2`, the Potency entry in experiment [2], in experiment [4] and in experiment [3] was “inactive” in each case.
As to `Cc1cccc(C2CN(C)CCc3c2cc(O)c(O)c3Cl)c1` (configuration not stated), the Potency entry in experiment [2], in experiment [4] and in experiment [3] was “inactive” in each case.
Turning to `CC(C)N(CCC(=O)c1ccc2ccccc2c1)Cc1ccccc1`, the Potency entry in experiment [2] and in experiment [3] was “inactive” in each case. In experiment [4], the Potency was 19.9 µM (active).
As to `Cc1cc(Cl)ccc1OCCCC(=O)NO`, in experiment [4], the Potency entry is “inactive”.
As to `Oc1cc2c(cc1O)CN(C(=S)NCCc1ccc(Cl)cc1)CCC2`, the Potency result in experiment [2], in experiment [4], in experiment [5] and in experiment [3] was “inactive” throughout.
Take `CN1CCCC1CCOC(C)(c1ccccc1)c1ccc(Cl)cc1` (configuration not stated): the Potency entry in experiment [2], in experiment [4] and in experiment [3] was “inactive” throughout.
As to `Nc1nc(N)c(N=O)c(OCC2CCCCC2)n1`, the Potency result in experiment [2], in experiment [4] and in experiment [3] was “inactive” throughout.
On to `C=CCN1CCc2c(cc(O)c(O)c2Br)[C@@H](c2ccccc2)C1`, for which the Potency result in experiment [2], in experiment [5] and in experiment [3] was “inactive” each time.
Consider `CCOC(=O)N1CCN(/[N+]([O-])=N/Oc2ccc([N+](=O)[O-])cc2[N+](=O)[O-])CC1`, for which the Potency result in experiment [2] and in experiment [3] was “inactive” in each case. Further, the Potency in experiment [5] was 13.9 µM (active).
With `C[C@H](Cc1ccc(O)c(O)c1)[C@@H](C)Cc1ccc(O)c(O)c1`, the Potency result in experiment [2], in experiment [4], in experiment [5] and in experiment [3] was “inactive” each time.
Take `C=CCN1CCc2c(cc(O)c(O)c2Cl)C(c2ccccc2)C1` (configuration not stated): the Potency result in experiment [2], in experiment [4], in experiment [5] and in experiment [3] was “inactive” in each case.
In the case of `CCCCCCCCCCC(C)(C)C(=O)Nc1c(OC)cc(OC)cc1OC`, the Potency entry in experiment [2], in experiment [4], in experiment [5] and in experiment [3] was “inactive” in each case.
As for `COC(=O)C1=C(C)NC(C)=C(C(=O)OC)C1c1cccc(NC(=O)NCCCN2CCC(c3cccc(OC)c3)CC2)c1`, the Potency entry in experiment [2] and in experiment [3] was “inactive” throughout. Moreover, the Potency is 31 µM (active) in experiment [4] and 20.3 µM (active) in experiment [5].
Turning to `COC(=O)C1=C(C)NC(C)=C([N+](=O)[O-])C1c1ccccc1C(F)(F)F` (configuration not stated), the Potency result in experiment [2] and in experiment [3] was “inactive” each time.
As for `Oc1ccc(/C=C/c2ccc(/C=C/c3ccc(O)cc3)c(Br)c2)cc1`, the Potency entry in experiment [2], in experiment [4] and in experiment [3] was “inactive” each time.
Consider `CC(=O)N(C)C`, for which the Potency result in experiment [6] was “inactive”.
As to `CC(C)C[C@H](NC(=O)[C@@H](O)[C@H](N)Cc1ccccc1)C(=O)O`, the Potency entry in experiment [2], in experiment [5] and in experiment [3] was “inactive” in each case. Further, the Potency in experiment [4] is 6.94 µM (active).
On to `Clc1ccc2c(c1)N=C(N1CCNCC1)c1ccccc1N2`, for which the Potency entry in experiment [2], in experiment [4] and in experiment [3] was “inactive” each time.
For the compound `N#C/C(=C\c1ccc(-c2cc(Cl)ccc2Cl)o1)C(=O)Nc1cccc2ncccc12`, the Potency result in experiment [2] and in experiment [4] was “inactive” each time. Moreover, in experiment [5], the Potency was 14.4 µM (active).
For `O=c1oc(Cl)c(Cl)c2ccccc12`, the Potency entry in experiment [2] and in experiment [3] was “inactive” throughout.
`COc1ccc2ccccc2c1`: the Potency result in experiment [6] is “inactive”.

Source of the values: PubChem BioAssay (Tox21).
